From ChEMBL document CHEMBL4513156, “CO-ADD screening of NCPRI (Romania) compounds”
Results with a measured potency or affinity are listed apart.

Key:
[1] = tested on: Staphylococcus aureus; conditions: Concentration 32 ug.mL-1; ASSAY_TEST Inhibition of Bacterial Growth; detection method Absorption (OD600); MEDIA CAMHB; plate type 384well; NBS; CORNING #3640; time 18 hr
[2] = tested on: Escherichia coli; conditions: Concentration 32 ug.mL-1; ASSAY_TEST Inhibition of Bacterial Growth; detection method Absorption (OD600); MEDIA CAMHB; plate type 384well; NBS; CORNING #3640; time 18 hr

Row | SMILES | Inhibition [1] | Inhibition [2]
1 | CC(C)(C)[Si](C)(C)O[C@H](/C=C/[C@@H]1[C@@H](CC=NNC(=O)c2ccncc2)[C@@H](O)C[C@H]1O[Si](C)(C)C(C)(C)C)CCc1ccccc1 | 11.86% | 7.54%
2 | CC(C)(C)[Si](C)(C)OC[C@H]1[C@H](CC=NNC(=O)c2ccncc2)[C@H](O)C[C@@H]1O[Si](C)(C)C(C)(C)C | 21.42% | 11.91%
3 | O=C(NN=CC[C@H]1[C@H](CO)[C@@H](O)C[C@H]1O)c1ccncc1 | 21.6% | 12.24%
4 | O=C(NNC(=O)[C@@H]1C[C@H](C(=O)O)[C@@H]2CC=C[C@@H]21)c1ccncc1 | 32.09% | 14.78%
5 | COC(=O)CCCCCC[C@@H]1[C@@H](/C=N/NC(=O)c2ccncc2)[C@H](OC(=O)c2ccccc2)C[C@@H]1O | 26.15% | 14.2%
6 | O=C(N/N=C1/C[C@@H]2[C@H](C1)[C@H](OC(=O)c1ccccc1)C[C@@H]2OC(=O)c1ccccc1)c1ccncc1 | 26.15% | 8.09%
7 | O=C1C[C@H]2[C@H](/C=N/NC(=O)c3ccncc3)[C@H](C[C@@H]2Cl)O1 | 34.06% | 18.17%
8 | O=C(NN=CC[C@@H]1[C@@H](/C=C/[C@@H](O)CCc2ccccc2)[C@H](O)C[C@@H]1O)c1ccncc1 | 16.65% | 9.46%
9 | O=C(N/N=C/COc1cccc(Cl)c1)c1ccncc1 | 8.36% | 6.4%
10 | O=C(NN=C[C@H]1[C@@H]2CCO[C@@H]2C[C@@H]1O)c1ccncc1 | 13.82% | 5.67%
11 | O=C(N/N=C1\CC[C@@H]2[C@H]1[C@H](OC(=O)c1ccccc1)C[C@@H]2OC(=O)c1ccccc1)c1ccncc1 | 27.83% | 14.7%
12 | O=C(N/N=C1/C2C[C@H]3C(C2C(=O)O)[C@@H]13)c1ccncc1 (some centres undefined) | 16.39% | 13.83%
13 | CC(C)(C)[Si](C)(C)OCC1C2C[C@H]3C1[C@@H]3/C2=N/NC(=O)c1ccncc1 (some centres undefined) | 14.57% | 8.28%
14 | O=C(NNC(=O)c1ccc([N+](=O)[O-])cc1C(=O)O)c1ccncc1 | 30.83% | 15.66%
15 | COC(=O)C[C@H]1[C@H](/C=N\NC(=O)c2ccncc2)[C@@H](O[Si](C)(C)C(C)(C)C)C[C@@H]1Cl | 29.13% | 13.69%
16 | O=C(N/N=C1/C2C[C@H]3C(C2CO)[C@H]13)c1ccncc1 (some centres undefined) | 21.76% | 11.47%
17 | O=C(N/N=C1\C[C@@H]2[C@@H](CO)[C@H]1C[C@H]2Cl)c1ccncc1 | 26.12% | 15.81%
18 | O=C(N/N=C/C[C@@H]1[C@@H](/C=C/[C@@H](O)COc2ccccc2)[C@H](O)C[C@@H]1O)c1ccncc1 | 16.08% | 10.98%
19 | O=C(NN=C[C@H]1[C@H]2CC(O)OC[C@H]2C[C@H]1O)c1ccncc1 (some centres undefined) | 15.22% | 4.63%
20 | O=C(N/N=C1/C[C@H]2[C@H](CO)[C@@H]1C[C@@H]2Cl)c1ccncc1 | 26.26% | 16.12%
21 | O=C(N/N=C/C[C@@H]1[C@@H](/C=C/[C@@H](O)COc2cccc(Cl)c2)[C@H](O)C[C@@H]1O)c1ccncc1 | 27.05% | 14.88%
22 | O=C(N/N=C1\C[C@@H]2[C@H](COC(c3ccccc3)(c3ccccc3)c3ccccc3)C[C@H](CO)[C@@H]2C1)c1ccncc1 | 13.89% | 6.21%
23 | O=C(ON/N=C/[C@@H]1[C@@H]2C[C@H](Cl)[C@H]1C[C@H]2O)c1ccncc1 | 25.17% | 12.76%
24 | O=C(NNC(c1ccccc1)(c1ccccc1)c1ccccc1)c1ccncc1 | 1.88% | 5.22%
25 | O=C(N/N=C/CCCO)c1ccncc1 | 10.52% | 5.12%
26 | NNC(=O)c1ccncc1 [ISONIAZID] | 27.38% | 20.51%
27 | O=C(NNC(=O)[C@@H]1C[C@H](C(=O)O)[C@@H]2CCC[C@@H]21)c1ccncc1 | 31.35% | 13.96%
